Measurements as given in the supplement of paper PMC10849652.
About 8,800 targets were measured; listed, in parts, are those with a hit and a random draw of the rest. About 0.5% of all pairs of compound and target were hits. A number with no mark means an inactive call.

Experiments:
Assay in all cases: log2 fold change, soluble protein after heating vs DMSO (PISA); higher = thermal stabilisation; K562 lysate, 10 uM; active = over 0.2 and 3.5 SD of the protein, either way, in both replicates (recomputed)
alvocidib = compound: CN1CC[C@H](c2c(O)cc(O)c3c(=O)cc(-c4ccccc4Cl)oc23)[C@H](O)C1 [alvocidib]
Summary of the method: (§1)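 K562 pellets were dounce-homogenised in PBS pH 7.4 containing 1 mM MgCl2, and the crude extract, at 1 mg/mL protein, was exposed to 10 μM compound for 30 min. Aliquots were heated for 3 min across 48°C-58°C, pooled, brought to 0.5% NP-40 at 4°C and spun at 21,000xg for 90 min, with the supernatant taken as soluble protein. TMTpro 16plex LC-MS/MS with equalised channel sums quantified that protein. Values are log-two fold changes in thermal stability relative to solvent controls, taken from duplicates.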

Tubastatin A = compound: CN1CCc2c(c3ccccc3n2Cc2ccc(C(=O)NO)cc2)C1 [Tubastatin A]
Summary of the method: as §1

[1] = compound: CNC(=O)C1=CC=CC=C1NC2=NC(=NC=C2Cl)NC3=C(C=C(C=C3)N4CCOCC4)OC
Summary of the method: as §1

defactinib = compound: CNC(=O)c1ccc(Nc2ncc(C(F)(F)F)c(NCc3nccnc3N(C)S(C)(=O)=O)n2)cc1 [defactinib]
Summary of the method: as §1

[2] = compound: CNc1nc(-c2ccc3c(N)n[nH]c3c2)cc(N2C[C@@H](C(=O)NC3CCCCC3)CC[C@H]2C)n1
Summary of the method: as §1

encorafenib = compound: COC(=O)N[C@@H](C)CNc1nccc(-c2cn(C(C)C)nc2-c2cc(Cl)cc(NS(C)(=O)=O)c2F)n1 [encorafenib]
Summary of the method: as §1

[3] = compound: COC(=O)[C@H](CCSC)NC(=O)C1=C(C=C(C=C1)NC[C@H](CS)N)C2=CC=CC=C2
Summary of the method: as §1

alisertib = compound: COc1cc(Nc2ncc3c(n2)-c2ccc(Cl)cc2C(c2c(F)cccc2OC)=NC3)ccc1C(=O)O [alisertib]
Summary of the method: as §1

[4] = compound: COc1cc2nc(-c3cc(F)ccc3O)nc(N[C@@H]3CNC[C@H]3C(C)(C)O)c2cc1OC
Summary of the method: as §1

gefitinib = compound: COc1cc2ncnc(Nc3ccc(F)c(Cl)c3)c2cc1OCCCN1CCOCC1 [gefitinib]
Summary of the method: as §1

Sequence of UniProt P04406 (P04406 whole entry, looked up): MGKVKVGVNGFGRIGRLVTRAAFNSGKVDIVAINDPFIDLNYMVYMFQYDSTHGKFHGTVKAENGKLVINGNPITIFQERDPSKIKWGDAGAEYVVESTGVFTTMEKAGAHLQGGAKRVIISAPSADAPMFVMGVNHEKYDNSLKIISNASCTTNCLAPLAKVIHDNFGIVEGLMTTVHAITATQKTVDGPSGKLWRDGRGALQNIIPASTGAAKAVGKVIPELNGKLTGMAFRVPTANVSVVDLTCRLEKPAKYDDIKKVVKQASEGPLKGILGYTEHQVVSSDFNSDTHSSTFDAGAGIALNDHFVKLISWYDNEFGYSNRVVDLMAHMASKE
Sequence of UniProt Q8N5C7 (Q8N5C7 whole entry, looked up): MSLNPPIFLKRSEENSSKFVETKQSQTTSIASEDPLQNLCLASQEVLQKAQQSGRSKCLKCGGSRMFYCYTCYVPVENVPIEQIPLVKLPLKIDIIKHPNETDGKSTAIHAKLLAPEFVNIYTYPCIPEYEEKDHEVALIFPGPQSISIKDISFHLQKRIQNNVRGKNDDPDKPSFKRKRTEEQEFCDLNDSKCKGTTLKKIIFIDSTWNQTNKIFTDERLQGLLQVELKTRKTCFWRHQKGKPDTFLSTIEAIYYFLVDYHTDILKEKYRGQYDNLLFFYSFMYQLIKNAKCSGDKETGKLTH
Sequence of UniProt P11413 (P11413 whole entry, looked up): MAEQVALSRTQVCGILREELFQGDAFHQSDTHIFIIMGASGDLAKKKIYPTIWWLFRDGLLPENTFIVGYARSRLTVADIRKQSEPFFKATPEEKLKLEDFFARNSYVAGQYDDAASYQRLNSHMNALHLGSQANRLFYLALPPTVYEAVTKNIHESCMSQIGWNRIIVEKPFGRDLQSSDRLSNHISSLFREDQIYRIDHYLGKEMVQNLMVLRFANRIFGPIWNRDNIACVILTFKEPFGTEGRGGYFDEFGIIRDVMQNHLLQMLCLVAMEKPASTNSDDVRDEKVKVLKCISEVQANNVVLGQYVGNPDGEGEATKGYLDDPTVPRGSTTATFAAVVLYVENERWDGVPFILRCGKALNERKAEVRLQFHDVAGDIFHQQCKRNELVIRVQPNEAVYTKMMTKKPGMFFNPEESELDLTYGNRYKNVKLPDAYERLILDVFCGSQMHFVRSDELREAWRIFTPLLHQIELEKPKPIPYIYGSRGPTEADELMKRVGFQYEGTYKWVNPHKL
Sequence of UniProt Q9NVI1 (Q9NVI1 whole entry, looked up): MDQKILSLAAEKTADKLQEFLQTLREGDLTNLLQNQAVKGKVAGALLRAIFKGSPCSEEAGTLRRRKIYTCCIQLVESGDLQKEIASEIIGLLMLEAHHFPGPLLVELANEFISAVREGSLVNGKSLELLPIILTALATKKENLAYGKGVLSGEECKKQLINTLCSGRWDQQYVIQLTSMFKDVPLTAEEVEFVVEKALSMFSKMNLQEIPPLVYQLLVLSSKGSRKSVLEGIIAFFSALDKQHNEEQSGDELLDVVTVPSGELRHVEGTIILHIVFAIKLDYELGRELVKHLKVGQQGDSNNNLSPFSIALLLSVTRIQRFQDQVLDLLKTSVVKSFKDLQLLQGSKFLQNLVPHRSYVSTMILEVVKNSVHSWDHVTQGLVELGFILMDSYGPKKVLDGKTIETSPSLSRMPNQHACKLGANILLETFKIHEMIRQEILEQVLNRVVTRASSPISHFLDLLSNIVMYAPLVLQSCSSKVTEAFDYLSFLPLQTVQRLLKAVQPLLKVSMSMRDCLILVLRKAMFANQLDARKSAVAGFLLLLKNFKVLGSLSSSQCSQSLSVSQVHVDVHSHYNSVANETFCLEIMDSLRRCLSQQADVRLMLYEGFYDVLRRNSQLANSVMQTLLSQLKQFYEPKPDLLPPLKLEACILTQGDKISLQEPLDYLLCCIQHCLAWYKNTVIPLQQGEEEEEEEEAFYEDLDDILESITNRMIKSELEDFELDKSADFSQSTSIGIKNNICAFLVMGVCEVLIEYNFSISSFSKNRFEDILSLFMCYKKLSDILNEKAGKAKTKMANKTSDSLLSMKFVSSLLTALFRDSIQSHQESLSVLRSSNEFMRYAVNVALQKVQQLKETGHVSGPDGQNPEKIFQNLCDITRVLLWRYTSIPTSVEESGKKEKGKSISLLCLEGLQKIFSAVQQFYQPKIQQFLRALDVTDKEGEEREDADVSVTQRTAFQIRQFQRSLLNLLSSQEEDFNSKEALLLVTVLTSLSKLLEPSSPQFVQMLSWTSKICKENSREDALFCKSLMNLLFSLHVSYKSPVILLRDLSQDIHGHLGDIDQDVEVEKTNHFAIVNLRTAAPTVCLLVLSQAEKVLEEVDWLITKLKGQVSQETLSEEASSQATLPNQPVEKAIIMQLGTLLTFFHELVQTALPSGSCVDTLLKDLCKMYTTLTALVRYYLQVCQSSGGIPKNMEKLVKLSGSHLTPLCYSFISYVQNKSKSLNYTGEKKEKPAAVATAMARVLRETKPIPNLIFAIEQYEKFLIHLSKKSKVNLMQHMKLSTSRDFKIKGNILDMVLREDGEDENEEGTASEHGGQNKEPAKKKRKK
Sequence of UniProt Q8TEQ6 (Q8TEQ6 whole entry, looked up): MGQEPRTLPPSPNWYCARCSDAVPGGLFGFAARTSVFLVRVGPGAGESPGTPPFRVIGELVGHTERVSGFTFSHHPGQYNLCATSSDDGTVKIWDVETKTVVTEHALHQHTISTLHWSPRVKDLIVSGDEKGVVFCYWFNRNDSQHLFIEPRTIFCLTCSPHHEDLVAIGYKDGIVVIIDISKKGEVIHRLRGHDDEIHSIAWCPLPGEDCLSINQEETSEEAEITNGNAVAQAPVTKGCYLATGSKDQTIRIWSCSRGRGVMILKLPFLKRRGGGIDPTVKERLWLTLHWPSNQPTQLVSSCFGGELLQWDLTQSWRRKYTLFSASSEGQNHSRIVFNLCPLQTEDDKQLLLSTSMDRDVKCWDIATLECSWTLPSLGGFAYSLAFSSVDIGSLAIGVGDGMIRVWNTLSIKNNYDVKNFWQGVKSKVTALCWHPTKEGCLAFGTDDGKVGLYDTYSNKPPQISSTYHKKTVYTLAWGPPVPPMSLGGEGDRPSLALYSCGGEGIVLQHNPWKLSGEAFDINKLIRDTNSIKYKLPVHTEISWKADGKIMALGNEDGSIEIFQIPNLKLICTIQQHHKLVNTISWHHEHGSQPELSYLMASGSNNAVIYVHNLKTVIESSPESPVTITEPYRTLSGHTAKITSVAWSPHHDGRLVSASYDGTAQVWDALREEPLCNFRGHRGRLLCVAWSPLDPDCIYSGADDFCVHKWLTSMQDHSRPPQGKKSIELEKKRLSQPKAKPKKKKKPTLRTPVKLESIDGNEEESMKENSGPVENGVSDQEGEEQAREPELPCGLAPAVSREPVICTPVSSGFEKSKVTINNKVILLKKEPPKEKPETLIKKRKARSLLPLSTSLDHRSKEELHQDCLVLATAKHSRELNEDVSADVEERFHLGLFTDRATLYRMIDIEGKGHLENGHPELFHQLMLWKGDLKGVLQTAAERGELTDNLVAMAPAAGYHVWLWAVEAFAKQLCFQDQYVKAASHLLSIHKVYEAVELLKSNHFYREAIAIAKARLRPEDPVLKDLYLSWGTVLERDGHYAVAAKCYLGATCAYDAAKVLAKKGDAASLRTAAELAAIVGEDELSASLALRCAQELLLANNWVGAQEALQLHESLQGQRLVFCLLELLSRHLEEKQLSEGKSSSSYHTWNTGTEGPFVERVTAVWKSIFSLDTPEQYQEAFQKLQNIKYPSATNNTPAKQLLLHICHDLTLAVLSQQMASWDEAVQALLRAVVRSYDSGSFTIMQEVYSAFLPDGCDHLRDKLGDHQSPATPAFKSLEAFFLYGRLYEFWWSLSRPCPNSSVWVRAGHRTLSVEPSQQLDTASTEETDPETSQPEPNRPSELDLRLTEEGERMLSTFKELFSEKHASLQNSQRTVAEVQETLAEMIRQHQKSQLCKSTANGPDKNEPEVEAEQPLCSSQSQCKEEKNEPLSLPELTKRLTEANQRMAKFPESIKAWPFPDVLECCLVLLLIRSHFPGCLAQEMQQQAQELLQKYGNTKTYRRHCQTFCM
Sequence of UniProt O95208 (O95208 whole entry, looked up): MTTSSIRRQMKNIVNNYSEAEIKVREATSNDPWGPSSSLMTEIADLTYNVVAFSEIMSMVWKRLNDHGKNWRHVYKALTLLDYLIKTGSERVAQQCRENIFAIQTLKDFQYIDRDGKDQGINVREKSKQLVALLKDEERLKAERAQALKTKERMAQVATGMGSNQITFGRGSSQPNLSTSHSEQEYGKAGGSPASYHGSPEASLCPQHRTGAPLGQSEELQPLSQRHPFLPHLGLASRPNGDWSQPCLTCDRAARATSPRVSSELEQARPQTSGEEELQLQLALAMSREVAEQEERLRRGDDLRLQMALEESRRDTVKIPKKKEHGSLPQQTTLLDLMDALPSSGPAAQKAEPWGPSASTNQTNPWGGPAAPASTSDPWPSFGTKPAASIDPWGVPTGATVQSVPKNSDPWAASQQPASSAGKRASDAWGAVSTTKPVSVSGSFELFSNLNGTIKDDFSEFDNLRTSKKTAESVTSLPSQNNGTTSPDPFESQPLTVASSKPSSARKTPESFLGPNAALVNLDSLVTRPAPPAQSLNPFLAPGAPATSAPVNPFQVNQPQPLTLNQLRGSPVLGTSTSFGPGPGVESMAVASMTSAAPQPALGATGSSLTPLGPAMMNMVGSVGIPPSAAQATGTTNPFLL
Sequence of UniProt P26378 (P26378 whole entry, looked up): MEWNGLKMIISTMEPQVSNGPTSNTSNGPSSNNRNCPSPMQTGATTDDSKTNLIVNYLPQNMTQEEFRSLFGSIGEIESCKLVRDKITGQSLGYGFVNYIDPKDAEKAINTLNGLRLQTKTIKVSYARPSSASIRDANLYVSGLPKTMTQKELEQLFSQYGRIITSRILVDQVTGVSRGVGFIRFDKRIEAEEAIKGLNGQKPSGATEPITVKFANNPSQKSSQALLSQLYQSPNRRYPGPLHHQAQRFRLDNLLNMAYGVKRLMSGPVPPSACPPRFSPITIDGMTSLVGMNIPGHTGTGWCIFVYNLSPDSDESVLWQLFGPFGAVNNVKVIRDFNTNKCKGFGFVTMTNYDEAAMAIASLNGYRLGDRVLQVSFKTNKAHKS

Row | Target | log2 fold change (alvocidib) | log2 fold change (Tubastatin A) | log2 fold change [1] | log2 fold change (defactinib) | log2 fold change [2] | log2 fold change (encorafenib) | log2 fold change [3] | log2 fold change (alisertib) | log2 fold change [4] | log2 fold change (gefitinib)
1 | G6PD isoform 2 (UniProt P11413) | 0.029 | -0.068 | 0.013 | 0.031 | 0.009 | -0.025 | 0.145 | 0.021 | -0.017 | -0.023
2 | DTWD1 (UniProt Q8N5C7) | 0.041 | -0.028 | 0.011 | -0.032 | 0.01 | -0.044 | -0.046 | 0 | 0.005 | -0.006
3 | FTSJ1 (UniProt Q9UET6) | 0.003 | -0.038 | 0.049 | -0.021 | -0.016 | -0.025 | 0.089 | 0.004 | 0.005 | -0.001
4 | EPN2 (UniProt O95208) | -0.079 | -0.008 | 0.001 | 0.005 | 0.009 | 0.016 | -0.051 | 0.002 | 0.03 | -0.014
5 | ELAVL1 isoform 2 (UniProt Q15717) | 0.013 | -0.187 | 0.05 | -0.005 | -0.011 | 0.018 | 0.166 | 0.019 | -0.002 | 0.048
6 | FAM83A (UniProt Q86UY5) | -0.095 | -0.039 | 0.061 | -0.055 | 0.015 | 0.02 | 0.07 | 0.02 | -0.013 | 0.017
7 | EHD2 (UniProt Q9NZN4) | -0.012 | -0.051 | 0.055 | 0.032 | -0.037 | 0.001 | 0.246 | -0.015 | 0.071 | -0.04
8 | ELAVL4 (UniProt P26378) | 0.019 | -0.125 | 0.036 | -0.007 | -0.003 | 0.003 | 0.211 | 0.136 | -0.031 | 0.056
9 | FANCI (UniProt Q9NVI1) | 0.063 | -0.097 | 0.014 | 0.01 | -0.036 | 0.002 | 0.052 | 0 | 0.01 | -0.002
10 | GEMIN5 (UniProt Q8TEQ6) | 0.023 | -0.21 | 0.027 | 0.031 | -0.007 | 0.011 | 0.057 | 0.014 | -0.019 | -0.032
11 | FBRSL1, A0A3B3IRR3 | -0.051 | -0.004 | -0.074 | -0.002 | 0.008 | 0.021 | -0.03 | -0.018 |  | 0.014
12 | GCLM (UniProt P48507) | 0.028 | -0.049 | 0.003 | 0.003 | -0.038 | -0.003 | -0.004 | 0.05 | 0.002 | -0.023
13 | FBXO38 (UniProt Q6PIJ6) | -0.008 | -0.043 | -0.616 (active) | 0.019 | 0.01 | -0.004 | -0.038 | -0.015 | -0.062 | 0.056
14 | GAPDH (UniProt P04406) | 0.01 | 0.046 | 0 | 0.012 | 0.018 | -0.045 | -0.006 | -0.039 | -0.001 | -0.026
